# In the library only some 19% were active in any assay of this set; here they are far more common.
# IL-1B inflam inh: blocks inflammasome-driven IL-1 beta release; AID 743279; 4.7% of 360,000 active; THP-1 LPS/ATP IL-1B secretion, AlphaLISA, 16 h; hits give low values; activity change, % at 57.5 µM; in the data active = activity change below about -50%; inconclusive = mostly about -30% to -49%
#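 Secreted IL-1B measured by AlphaLISA bead assay after 16 h compound exposure of THP-1 cells; compounds (final up to 57.5 uM) added 1 h before LPS (250 ng/mL) and ATP (1.25 mM) stimulation; lower signal means less secretion.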
# DT40 TDP1 CPT: DT40-hTDP1 cell growth loss with CPT. chicken DT40 Tdp1-/-;hTDP1 cells + 20 nM CPT, ATP luminescence, 48 h. Potency, µM (highest dose often 46.2 µM), for the others: top-dose activity change, negative = growth inhibition, actives largely listed as inhibitors. 12% of 420,000 active. AID 686979; also: potency is read from the fitted curve at half-maximal effect; nearly all actives have a fitted effect of over 55% in size
#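 Cell growth measured by CellTiter-Glo luminescence after a minimum 48 h, 37 C compound exposure with 20 nM CPT in Tdp1-knockout DT40 cells stably expressing hTDP1, seeded 400/well; qHTS titration format.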
# HT1080NT lethal: kills 2HG-producing HT-1080-NT fibrosarcoma cells | HT-1080-NT fibrosarcoma viability, CellTiter-Glo ATP luminescence, 48 h | Potency, µM (series often up to 46.1 µM), inactives show top-dose activity, negative = less viability, usual class: cytotoxic | 1.6% of 360,000 active | AID 686970;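 also: NT is the 2HG producing partner of a matched IDH1 knockdown line; potency is read from the fitted curve at half-maximal effect; 0% = DMSO-treated cells and -100% = media-only wells without cells; nearly all actives have a fitted effect of over 55% in size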
#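 Compounds were tested in concentration-response format on HT-1080-NT cells for 48 hours at 37 degrees C. Cell viability came from CellTiter-Glo luminescence; curves were classified by r2, response magnitude and activity.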
# DT40 TDP1 no CPT: qHTS for Inhibitors of human tyrosyl-DNA phosphodiesterase 1 (TDP1): qHTS in cells in absence of CPT | DT40 Tdp1-/- hTDP1 cells, no CPT, ATP luminescence, 48 h | Potency, µM (doses to about 46.2 µM), for inactives: at the top dose activity change, negative = growth inhibition, actives largely listed as inhibitors | 15% of 420,000 active | AID 686978, 2013; also: potency is read from the fitted curve at half-maximal effect; nearly all actives have a fitted effect of over 55% in size
#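 Growth kinetics read by CellTiter-Glo luminescence after ≥48 hr at 37 °C. Cells: DT40 Tdp1-/- stably carrying human TDP1, 400 per well, compound exposure in the absence of CPT (DMSO vehicle).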
# HT1080 IDH1KD tx: toxicity to HT-1080 IDH1 knockdown cells (counter line). AID 686971. 2% of 360,000 active. HT-1080 IDH1 knockdown viability, ATP luminescence, 48 h. Potency, µM (top dose mostly 46.1 µM), for inactives: at the top dose activity, negative = toxicity, actives largely listed as cytotoxic;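 also: potency is read from the fitted curve at half-maximal effect; 0% = DMSO wells and -100% = cell-free medium wells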
#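 HT-1080-IDH1KD cells (IDH1 knocked down), 750/well in RPMI with 5% FBS, treated with compound 48 h at 37 degrees C. Viability by CellTiter-Glo luminescence, normalised to DMSO and no-cell wells; concentration-response curves classed.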
# * marks the source's active call; other numbers are inactive results; ? = inconclusive; . = not tested or not shown; ! = a repeat was not active. Unless noted, calls follow the shape of the dose curve; as a rule, active = well fitted curve in the direction sought with a large enough effect; inconclusive = small, poorly fitted or top-dose-only effect, or another doubt; inactive = no such curve, though single readings can be large; an effect the other way counts as inactive or inconclusive. Unless noted, % is scaled to controls: 0 for no effect and ±100 for the full control effect.
SMILES,IL-1B inflam inh,DT40 TDP1 CPT,HT1080NT lethal,DT40 TDP1 no CPT,HT1080 IDH1KD tx
Cc1ccc(CNC(=O)c2cc(-c3ccc(C)cc3)nc3n[nH]c(-c4cccc([N+](=O)[O-])c4)c23)cc1,.,12µM*,.,?,.
CCn1c(SCC(=O)N2CCc3ccccc3C2)nc2sc(C)c(C)c2c1=O,15,?,10%,21µM*,4%
Cc1ccc(S(=O)(=O)N(CC(=O)Nc2cccc(C)c2C)C(=O)N2CCN(C)CC2)cc1,-10,-1%,2%,-7%,0%
S=C(Nc1ccc(Oc2ccccc2)cc1)NC1CCCCC1,-15,26µM*,?,?,?
Cc1cc(C)cc(-n2ccnc2SCC(=O)Nc2ccc3c(c2)OCO3)c1,.,?,.,21µM*,.
O=S(=O)(Nc1ccc(-c2ccc3nncn3n2)cc1)c1cccs1,13,2%,-21%,-26%,-14%
COC(=O)c1ccc(NC(=O)CSc2cn(CC(=O)N3CCCCCC3)c3ccccc23)cc1,.,?,.,18µM*,.
CC(C)CN(CC(C)C)C(=O)COc1ccccc1C(N)=O,0,?,3%,12µM*,-3%
CCN1CCN(c2ncnc3c2cnn3-c2ccc(C)cc2C)CC1,?,?,-4%,?,-4%
CCOCCCNC(=O)CNC(=S)N(Cc1ccc(C)cc1)Cc1ccco1,29,?,9%,0%,6%
COCCC(=O)N1CCC(Oc2ccc(C(=O)NCc3cccc(C)n3)cc2)CC1,0,4%,-4%,-9%,2%
CC(C(=O)Nc1ccccc1C(F)(F)F)n1nc(-c2ccccc2)c2c(c1=O)CCCC2 (stereo not given),.,?,.,16µM*,.
Cc1ccccc1NCc1ccc(O)c2ncccc12,45,2.6µM*,3.2µM*,5.2µM*,0.71µM*
Cc1ccc(NC(=O)C2CCN(C(=O)c3ccco3)CC2)cc1,3,-3%,13%,0%,28%
COC(=O)N1CCC2(CCN(C(=O)Nc3cccc(C#N)c3)CC2)CC1,.,6%,.,-22%,.
Clc1ccc(SCCOCCN2CCCCCC2)cc1,-8,?,-26%,?,-25%
O=C(Nc1ccccc1)Nc1ccccc1,-1,18µM*!,-5%,?,-5%
Cc1ccc(N=Cc2ccc(N(C)C)cc2)cc1C,15,6%,12%,5%,4%
CCN(CC)S(=O)(=O)c1cc(NC(=O)C(C)N2CCN(Cc3ccc4c(c3)OCO4)CC2)ccc1C (stereo not given),-8,7.3µM*,-4%,5.2µM*,-11%
CCOc1ccccc1NC(=O)n1ncc2cc(Cl)ccc21,.,-14%,.,?,.
COc1cc(/C=C/c2cncc(/C=C/c3cc(OC)c(OC)c(OC)c3)c2)cc(OC)c1OC,.,-7%,.,-12%,.
Cc1ccc(P(=O)(c2ccc(C)cc2)[C@@H](NC(c2ccccc2)c2ccccc2)c2ccccc2)cc1,0,18µM*,15µM*,13µM*,16µM*
CC(=O)Nc1ccc2nc3c(=O)n(C)c(=O)n(C)c3nc2c1,-6,-29%,8%,?,3%
O=[N+]([O-])c1ccc(N/N=C2\CC3CC=CC23)cc1 (stereo not given),?,23µM*,-1%,?,?
Cn1c(=O)c2c(SCC(=O)N3CCCc4ccccc43)nc(CC(C)(C)C)nc2n(C)c1=O,19,?,12%,?,4%
CC(=O)N1CCc2c(sc3c2c(=O)n(-c2ccccc2)c(=O)n3CC(=O)c2ccc(Cl)cc2)C1,.,-21%,.,?,.
